Most compounds without a hit are left out; they make up all but 18% or so of the library.
DT40 TDP1 no CPT – qHTS for Inhibitors of human tyrosyl-DNA phosphodiesterase 1 (TDP1): qHTS in cells in absence of CPT; DT40 Tdp1-/- hTDP1 cells, no CPT, ATP luminescence, 48 h; Potency, µM (doses to about 46.2 µM), without a hit: at the top dose activity change, negative = growth inhibition, hits mostly inhibitors; AID 686978, 2013; actives 15% (n = 420,000); also: potency is read from the fitted curve at half-maximal effect; nearly all actives have a fitted effect of over 55% in size
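Cells were dispensed at 400 per well, compounds added by pin tool, plates incubated ≥48 hr at 37 °C, then CellTiter-Glo added for 30 min at room temperature before luminescence reading. Line: DT40 Tdp1-/- complemented with hTDP1; camptothecin omitted.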
Six1-Eya2 inh – qHTS Assay for Inhibitors of the Six1/Eya2 Interaction; actives 0.56% (n = 360,000); Homeobox protein SIX1 (Homo sapiens) + Protein phosphatase EYA2 (Homo sapiens), …; AID 651725, 2012; activity change, % (concentration not given with the values); AlphaScreen GST-Six1/His-Eya2 binding, biochemical; stronger effect = lower value; in the data active = activity change below about -65%; inconclusive = mostly about -30% to -63%
Target sequence (O00167 whole entry, looked up): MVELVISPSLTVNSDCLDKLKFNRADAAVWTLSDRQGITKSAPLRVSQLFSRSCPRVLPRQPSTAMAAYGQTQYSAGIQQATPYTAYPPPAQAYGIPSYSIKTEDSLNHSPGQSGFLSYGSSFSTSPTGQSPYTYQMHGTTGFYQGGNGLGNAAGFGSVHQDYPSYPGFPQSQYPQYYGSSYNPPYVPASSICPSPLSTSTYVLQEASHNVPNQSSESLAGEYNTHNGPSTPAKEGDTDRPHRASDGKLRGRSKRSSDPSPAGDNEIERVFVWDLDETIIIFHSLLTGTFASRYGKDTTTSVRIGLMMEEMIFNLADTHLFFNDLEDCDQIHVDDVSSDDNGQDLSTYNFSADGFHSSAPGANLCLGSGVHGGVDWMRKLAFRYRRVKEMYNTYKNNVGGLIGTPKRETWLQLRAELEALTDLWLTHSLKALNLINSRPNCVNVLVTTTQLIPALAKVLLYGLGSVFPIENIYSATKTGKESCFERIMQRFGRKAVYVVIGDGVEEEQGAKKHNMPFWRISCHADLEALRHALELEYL
Target sequence (Q15475 whole entry, looked up): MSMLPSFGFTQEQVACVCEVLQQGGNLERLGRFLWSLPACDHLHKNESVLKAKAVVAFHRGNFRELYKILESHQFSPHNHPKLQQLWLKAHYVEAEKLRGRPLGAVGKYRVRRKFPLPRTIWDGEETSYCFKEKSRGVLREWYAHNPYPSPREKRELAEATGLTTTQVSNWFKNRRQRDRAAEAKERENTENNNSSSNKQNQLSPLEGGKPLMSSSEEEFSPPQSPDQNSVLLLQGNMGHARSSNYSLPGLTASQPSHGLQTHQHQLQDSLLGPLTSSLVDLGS
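AlphaScreen with GST-Six1 and His-Eya2 (5X mix: 250 nM and 500 nM), glutathione donor and nickel acceptor beads; buffer 50 mM Tris pH 8.0, 300 mM NaCl, 1 mM TCEP; 1 h at 37 C in the dark.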
DT40 TDP1 CPT – qHTS for Inhibitors of human tyrosyl-DNA phosphodiesterase 1 (TDP1): qHTS in cells in presence of CPT. chicken DT40 Tdp1-/-;hTDP1 cells + 20 nM CPT, ATP luminescence, 48 h. Potency, µM (highest dose often 46.2 µM), without a hit: at the top dose activity change, negative = growth inhibition, hits mostly inhibitors. actives 12% (n = 420,000). AID 686979, 2013; also: potency is read from the fitted curve at half-maximal effect; nearly all actives have a fitted effect of over 55% in size
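Chicken DT40 Tdp1-/- cells stably complemented with human TDP1 were seeded at 400 cells/well in medium containing 20 nM camptothecin, exposed to pin-transferred compounds, and grown at 37 °C for at least 48 hr. Viability was read as ATP luminescence.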
CtBP-E1A blk – qHTS Assay for Inhibitors of the CtBP/E1A Interaction. CtBP / adenovirus E1A interaction (AlphaScreen). AlphaScreen GST-E1A/His-CtBP binding, 1536-well; stronger effect = lower value. activity change, % (concentration not given with the values). actives 0.49% (n = 340,000); in the data active = activity change below about -65%; inconclusive = mostly about -30% to -63%
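In 5 uL wells, 23 nL compound meets equimolar GST-E1A and His-CtBP (5X stock 125 nM each) for 2 h, 37 °C. Beads (5X, 50 ug/mL) then 1 h, 37 °C, dark.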
IL-1B inflam inh – qHTS for Inhibitors of Inflammasome Signaling: IL-1-beta AlphaLISA Primary Screen | THP-1 LPS/ATP IL-1B secretion, AlphaLISA, 16 h; stronger effect = lower value | activity change, % at 57.5 µM | actives 4.7% (n = 360,000); in the data active = activity change below about -50%; inconclusive = mostly about -30% to -49%
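THP-1 cells pretreated 1 hr with compounds (up to 57.5 uM final), then stimulated with LPS (250 ng/mL final) plus ATP (1.25 mM final); secreted IL-1B measured by AlphaLISA after 16 hr, decreased signal indicating inhibition.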
TDP1 block – qHTS Assay for Inhibitors of Tyrosyl-DNA Phosphodiesterase (TDP1) | Tyrosyl-DNA phosphodiesterase 1 (Homo sapiens), Q9NUW8 | recombinant TDP1, AlphaScreen DNA substrate cleavage | Potency, µM (titrated, usually from 130 µM), without a hit: at the highest dose activity change, negative = inhibition, most hits filed as inhibitors | actives 0.28% (n = 350,000) | AID 485290, 2010; also: potency is read from the fitted curve at half-maximal effect; nearly all actives have a fitted effect of over 40% in size
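Enzyme-compound mixtures sat 15 min at room temperature, followed by a 5 min reaction with 15 nM final substrate and 10 min with AlphaScreen beads. Recombinant human Tdp1 was used at 1 nM final.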
An asterisk follows results filed as active; ? = inconclusive; nt = not tested or not shown; [ ] = dose if it differs, or a comment. Unless noted, calls follow the shape of the dose curve; as a rule, active = well fitted curve in the direction sought with a large enough effect; inconclusive = small, poorly fitted or top-dose-only effect, or another doubt; inactive = no such curve, though single readings can be large; an effect the other way counts as inactive or inconclusive. % is scaled to controls: 0 for no effect and ±100 for the full control effect.

SMILES	DT40 TDP1 no CPT	Six1-Eya2 inh	DT40 TDP1 CPT	CtBP-E1A blk	IL-1B inflam inh	TDP1 block
Clc1ccc(-c2c[n+](Cc3cccc(Cl)c3)c3n2CCC3)cc1	8.2µM*	10.4	10.3µM*	9.0	-74.2*	8.2%
Cc1noc(NS(=O)(=O)c2ccc(NC(=O)c3oc4ccc(Cl)cc4c3C)cc2)c1C	-25.1%	-22.2	-12.8%	-10.3	17.5	7.9%
CCOC(=O)c1c(NC(=O)CSc2nc3c(c(=O)n(C)c(=O)n3C)n2C(C)C)sc(C)c1C	-3.2%	5.2	0.7%	4.9	15.1	0.0%
OC(CC1CC12c1ccccc1-c1ncccc12)(c1ccccc1)c1ccccc1 (centres undefined)	15.8µM*	-6.6	?	9.4	?	5.7%
CC1(C)Oc2ccccc2OC1(O)c1ccc2ccccc2n1 (centres undefined)	18.4µM*	1.8	?	3.9	5.5	5.3%
CCc1ccc(-c2cn3c(n2)sc2cc(C(=O)NCCCc4ccccc4)ccc23)cc1	-2.2%	nt	-22.3%	nt	nt	3.9%
Cn1cc([N+](=O)[O-])c(C(=O)Nc2nccs2)n1	13.3%	3.1	4.0%	nt	-98.0*	6.0%
COc1cc(C(=O)Nc2ccc3ccccc3c2)cc(OC)c1OC	0.651µM*	0.5	?	-12.7	3.5	nt
C/C(=N\O)C(=O)C(CN1CCCCC1)CN1CCCCC1	2.59µM*	-5.4	2.91µM*	-21.6	-29.7	9.1%
CC(C)C[C@H]1CNC(=O)C(=O)N1C[C@H]1CCCN1C[C@H](CC(C)C)N1C[C@H](CC(C)C)N(CCc2ccccc2)C(=O)C1=O	?	-0.8	?	1.0	-74.7*	nt
CCOc1ccc(-n2c(SCC(=O)Nc3ccccc3CC)nc3n[nH]c(C)c3c2=N)cc1	nt	nt	nt	nt	nt	7.9%
CCCNC(=O)C1(C)CCN(C(=O)c2sccc2C)C1 (centres undefined)	1.7%	4.2	1.1%	-2.8	1.6	nt
O=C(N[C@@H](Cc1ccccc1)C(=O)CCl)OCc1ccccc1	2.31µM*	6.9	2.31µM*	-15.5	-111.1*	10.2%[56.1 µM]
CC(=O)c1c(C)[nH]c(C(=O)CSc2ncnc3sc(-c4ccccc4)cc23)c1C	?	-3.0	9.2µM*	-0.6	50.2	2.7%
Cc1cc2sc(NC(=O)c3ccco3)nc2cc1Cl	-21.5%	5.7	?	6.4	36.7	2.3%
Cn1cnc2cc(NCc3ccccc3Cl)ccc21	-16.5%	-8.3	-18.2%	-4.6	10.1	nt
Cc1ccc(NC(=O)COC(=O)Cc2cccs2)c(Br)c1	4.5%	5.7	15.6%	10.7	3.9	-4.1%
N#Cc1ccc(OCC(O)CN2CCN(CC(O)COc3ccc(C#N)cc3)CC2)cc1 (centres undefined)	25.9µM*	10.5	?	30.5	15.9	8.6%[0.0935 µM]
FC(F)(F)c1cc(CCN2CCNC[C@@H]2CC2CCCCC2)cc(C(F)(F)F)c1	?	18.1	23.1µM*	0.0	-101.4*	-5.4%
COC(=O)[C@]12CCCCC=C1N(Cc1ccccc1)C(=O)[C@H](CC(=O)NCc1cccs1)C2	-25.8%	7.2	?	-20.2	-6.5	nt
CN(C)C=Nc1c(C(=O)c2ccccc2)sc2nccc(N(C)C)c12	?	7.2	-23.2%	-14.4	-54.0*	1.3%
CCN1C[C@@H]2[C@@H]3C(=O)N(C)C(=O)[C@@H]3[C@](Cc3ccccc3)(C(=O)OC)N2C1=NC1CCCCC1	20.6µM*	-2.9	?	-4.6	11.8	nt
CC1Cc2ccccc2N1C(=O)COC(=O)c1ccc(Cl)nc1 (centres undefined)	-3.8%	1.0	12.8%	1.4	25.0	-5.1%
COc1ccc(Cl)c2sc(N3CCN(C(=O)c4ccco4)CC3)nc12	?	-13.6	?	-3.6	-5.9	-3.7%[0.505 µM]
COc1ccc(C(CNC(=O)c2cccc(S(=O)(=O)N(C)c3ccccc3)c2)N2CCCC2)cc1 (centres undefined)	4.11µM*	-4.2	?	-13.1	-29.3	1.1%
SMILES	DT40 TDP1 no CPT	Six1-Eya2 inh	DT40 TDP1 CPT	CtBP-E1A blk	IL-1B inflam inh	TDP1 block
NC(=O)C1(N2CCCCC2)CCN(CC(=O)Nc2ccccc2Sc2ccccc2)CC1	?	-7.0	?	4.0	-78.6*	4.3%
CCc1ccc(N2CC(C(=O)N/N=C/c3ccccc3OC)CC2=O)cc1 (centres undefined)	-25.7%	1.5	-6.2%	11.3	-2.7	5.9%
O=C(CSc1nc(-c2ccco2)cc(C(F)(F)F)n1)NCCN1CCOCC1	?	8.0	-19.6%	0.2	8.5	2.4%
CCOC(=O)c1c(CN(CC)CC)n(C)c2cc(Br)c(O)cc12	?	-5.9	-11.5%	-1.1	-5.4	nt
CN(C)CCOC1c2ccccc2CCc2ccc3ccccc3c21 (centres undefined)	20.6µM*	-16.6	?	-13.8	-85.7*	nt
CCN(CC)c1ccc(C(=O)NNC(=O)CCNC(=O)c2ccccc2)cc1	-21.0%	-2.8	-12.8%	5.4	0.0	0.4%
CCOC(=O)c1cnc2ccc(OCC)cc2c1N1CCN(c2ccccc2F)CC1	11.6µM*	nt	16.4µM*	nt	nt	-4.5%
CCNC(=O)C1(C)CCCCN1Cc1ccc(C#N)cc1 (centres undefined)	?	10.2	?	-7.6	45.6	nt
COC(=O)[C@]12CCCCC=C1N(Cc1ccco1)C(=O)[C@H](CC(=O)NCc1cccc(C(F)(F)F)c1)C2	?	-4.6	?	-9.7	-14.6	nt
O=C(Nc1cc(Sc2nc3ccccc3s2)cc([N+](=O)[O-])c1)c1ccccc1F	?	-27.0	20.6µM*	-21.1	33.1	4.3%
O=C(COc1cccc2ccccc12)N/N=C/c1ccco1	2.7%	-14.2	-20.4%	-7.5	-8.5	3.6%
O=C(CCCN1C(=O)/C(=C/c2cccs2)SC1=S)NNC(=O)c1ccccc1O	16.4µM*	2.0	20.6µM*	-10.4	0.0	-9.1%
Cc1oc(-c2ccccc2F)nc1CN1CCC(C(=O)NCCc2ccccc2)CC1	?	nt	?	nt	nt	1.2%
O=C(Nc1ccc(Br)cc1)NC1CCCCCCC1	?	9.7	?	10.9	-90.2*	-4.5%[56.1 µM]
CCOc1ccccc1C(=O)Nc1cc(C(=O)NCCc2ccccc2)ccc1Cl	?	3.1	-6.4%	-0.2	11.6	3.0%
Cc1ccc(NC(=O)CSc2nc(=O)n(Cc3ccccn3)c3c2CCC3)cc1F	16.4µM*	nt	?	nt	nt	0.0%
